In PubChem BioAssay (Tox21):
Several values for one entry are separate records, joined by “and”; a condition that tells them apart may be missing. Equal values may be shown once. Results filed as inconclusive are left out. Where a call stands in place of a potency, no number is given. Where a structure was tested more than once in an assay, its records may differ in their call. Activity calls are given as the source filed them. Unless noted, calls follow the shape of the full dose curve.

Tests used:
[1] = Nuclear factor erythroid 2-related factor 2/antioxidant responsive element (Nrf2/ARE) small molecule agonists: qHTS cell viability counter screen in human keratinocytes (AID 1919968; active = well fitted curve in the direction sought with a large enough effect in the repeat runs; an effect the other way counts as inactive or inconclusive; also: nearly all actives have a fitted effect of over 55% in size; also: potency is read from the fitted curve at half-maximal effect)
How it was run: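 KeratinoSens cells (HaCaT keratinocytes stably carrying an ARE-luciferase reporter) were seeded at 1,500 cells/well and rested 5 h at 37 C/5% CO2. They were then exposed to compounds in DMSO for 23 h. Viability was read by CellTiter-Fluor fluorescence after 1 h.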

[2] = Nuclear factor erythroid 2-related factor 2/antioxidant responsive element (Nrf2/ARE) small molecule agonists: luciferase reporter gene qHTS assay in human keratinocytes (AID 1919969); also: nearly all actives have a fitted effect of over 35% in size; also: potency is read from the fitted curve at half-maximal effect
[3] = target: Gonadotropin-releasing hormone receptor (Homo sapiens) (UniProt P30968); experiment: Human gonadotropin-releasing hormone receptor (GnRHR) small molecule agonists, calcium flux assay in GnRHR-HEK293 cells (AID 1920063); also: nearly all actives have a fitted effect of over 35% in size; also: potency is read from the fitted curve at half-maximal effect
How it was run: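 HEK293 cells stably expressing human GnRHR were plated 18 h at 37 °C, loaded with calcium dye 1 h at 37 °C, then given compound in agonist mode; fluorescence (Ex/Em 480/540) read kinetically for 3 min at 1 s intervals.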

[4] = p53 small molecule agonists, cell-based qHTS assay with human liver microsomes (AID 1963577);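 also: p53 response element beta-lactamase reporter cells with liver microsomes plus NADPH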
How it was run: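 Steps: plate p53RE-bla cells, incubate 5 h at 37 C; add compound in DMSO; add microsomes (0.5 mg/mL final) and NADPH (0.5 mg/mL final); incubate 16 h at 37 C; add LiveBLAzer, 2 h RT; read fluorescence.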

[5] = p53 small molecule agonists, cell-based qHTS assay with rat liver microsomes (AID 1963578)
How it was run: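 Metabolic activation is supplied by rat liver microsomes with NADPH (each 0.5 mg/mL final). p53RE-bla cells incubate with compound 16 h at 37 C; reporter activity is measured by LiveBLAzer fluorescence.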

[6] = p53 small molecule agonists, cell-based qHTS assay with human liver microsomes: qHTS cell viability counter screen (AID 1963579); also: nearly all actives have a fitted effect of over 45% in size; also: potency is read from the fitted curve at half-maximal effect
How it was run: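 After the 460/530 nm beta-lactamase read, CellTiter-Glo was added to the same wells and luminescence measured after 30 min at room temperature, giving viability of p53RE-bla cells treated 16 h with compounds plus microsomes and NADPH.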

[7] = p53 small molecule agonists, cell-based qHTS assay with rat liver microsomes: qHTS cell viability counter screen (AID 1963580); also: nearly all actives have a fitted effect of over 45% in size
How it was run: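 p53RE-bla HCT-116 cells (4,000/well) rested 5 h at 37 C, then given Tox21 compounds in DMSO with rat liver microsomes (0.5 mg/mL final) plus NADPH (0.5 mg/mL final) for 16 h at 37 C. Viability read by CellTiter-Glo luminescence after 30 min at room temperature.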

[8] = p53 small molecule agonists, cell-based qHTS assay: qHTS cell viability counter screen (AID 1963581); also: nearly all actives have a fitted effect of over 45% in size
How it was run: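 p53RE-bla HCT-116 cells were exposed to compounds for 16 h at 37 C; after the beta-lactamase FRET read in the same wells, CellTiter-Glo was added and luminescence (intracellular ATP) read after 30 min at room temperature.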

[9] = p53 small molecule agonists, cell-based qHTS assay (AID 1963582; active = well fitted activation curve with a large enough effect in the signal ratio in the repeat runs, not every such curve was filed as active; the % refers to the signal ratio)
How it was run: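 p53RE-bla beta-lactamase reporter cells rested 5 h at 37 C/5% CO2, then received compounds in DMSO by pin transfer and were incubated 16 h at 37 C. LiveBLAzer B/G FRET substrate was loaded for 2 h at room temperature before fluorescence reading.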

[10] = target: 5-hydroxytryptamine receptor 2A (Homo sapiens) (UniProt P28223); experiment: 5-hydroxytryptamine receptor 2A (HTR2A) small molecule antagonists, cell-based qHTS assay (AID 1963586); also: nearly all actives have a fitted effect of over 45% in size; also: potency is read from the fitted curve at half-maximal effect
How it was run: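 Antagonist-mode intracellular calcium assay: DOI (4 nM) added after 5 min compound pre-incubation at room temperature to dye-loaded HTR2A-CHO cells. Fluorescence followed for 3 min, sampled every second.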

[11] = target: 5-hydroxytryptamine receptor 2A (Homo sapiens) (UniProt P28223); experiment: 5-hydroxytryptamine receptor 2A (HTR2A) small molecule agonists, cell-based qHTS assay (AID 1963587); also: nearly all actives have a fitted effect of over 30% in size; also: potency is read from the fitted curve at half-maximal effect
How it was run: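 HTR2A-CHO cells, plated 18 h at 37 C/5% CO2, dye-loaded 1 h at 37 C; compounds in DMSO added by pin tool (agonist mode). Intracellular calcium flux read as kinetic fluorescence on FDSS over 2 min at 1 s intervals.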

[12] = target: Muscarinic acetylcholine receptor M1 (Homo sapiens) (UniProt P11229); experiment: Cholinergic receptor muscarinic 1 (CHRM1) small molecule antagonists, cell-based qHTS assay (AID 1963588); also: nearly all actives have a fitted effect of over 40% in size; also: potency is read from the fitted curve at half-maximal effect
How it was run: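 CHRM1-CHO calcium-flux assay, antagonist mode. Cells were seeded 18 h, dye-loaded 1 h at 37 C and given compound for 5 min at RT, then acetylcholine was added at 50nM. FDSS fluorescence was read 3 min; 15 concentrations, three runs.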

[13] = target: Muscarinic acetylcholine receptor M1 (Homo sapiens) (UniProt P11229); experiment: Cholinergic receptor muscarinic 1 (CHRM1) small molecule agonists, cell-based qHTS assay (AID 1963589); also: nearly all actives have a fitted effect of over 35% in size
How it was run: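 CHO cells stably expressing human CHRM1, seeded 18 h at 37 C/5% CO2, dye-loaded 1 h at 37 C, then given compound in agonist mode; intracellular calcium fluorescence read kinetically at 1 s intervals. Fifteen concentrations, three independent runs.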

[14] = cAMP Responsive Elements (CRE) small molecule agonists, cell-based qHTS assay (AID 1963590)
How it was run: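 CRE-bla HEK 293T cells in DMEM with 10% dialyzed FBS, NEAA, pyruvate and 25 mM HEPES were plated 18 h at 37 C/5% CO2, then exposed to compounds in DMSO for 3 h before LiveBLAzer B/G FRET substrate addition.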

[15] = cAMP Responsive Elements (CRE) small molecule antagonists, cell-based qHTS assay (AID 1963591; active = well fitted inhibition curve with a large enough effect in the signal ratio in the repeat runs, not every such curve was filed as active; the % refers to the signal ratio)
How it was run: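 CRE-bla HEK293T cells were plated 18 h at 37 °C/5% CO2, pinned with compound in DMSO, then stimulated with NKH477 at 0.25 uM final for 3 h. LiveBLAzer B/G FRET substrate was added and plates incubated 2 h at room temperature.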

[16] = target: Beta-2 adrenergic receptor (Homo sapiens) (UniProt P07550); experiment: Adrenergic beta2 receptor (ADRB2) small molecule antagonists, cell-based qHTS assay (AID 1963592); also: series mostly up to about 92 µM; nearly all actives have a fitted effect of over 50% in size
How it was run: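 Cells (CHO, stable ADRB2 overexpression) incubated 18-20hr at 37C; compounds added from DMSO; agonist mix (1nM isoproterenol, 100uM IBMX, 25uM Ro-20-1724) added; 0.5hr RT; d2-cAMP and anti-cAMP-cryptate added; 1hr RT; 665/615 nm read.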

[17] = target: Beta-2 adrenergic receptor (Homo sapiens) (UniProt P07550); experiment: Adrenergic beta2 receptor (ADRB2) small molecule agonists, cell-based qHTS assay (AID 1963593);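 also: CHO cells stably overexpressing human ADRB2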
How it was run: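 CHO cells stably over-expressing ADRB2 were plated overnight at 37C, then dosed with compounds plus a stimulation mix containing 100uM IBMX and 25uM Ro-20-1724 for 0.5hr at room temperature. cAMP was measured by HTRF competition, 1hr.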

[18] = target: D(2) dopamine receptor (Homo sapiens) (UniProt P14416); experiment: Dopamine D2 receptor (DRD2) small molecule agonists, cell-based qHTS assay (AID 1963594); also: nearly all actives have a fitted effect of over 35% in size
How it was run: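 HEK293 cells stably expressing DRD2 were cultured 24 h at 37 C, then given Ro20-1724 (0.1 mM final) and compounds for 10 min at room temperature. NKH477 (200nM) was then added for 30 min. cAMP was read by HTRF.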

[19] = target: D(2) dopamine receptor (Homo sapiens) (UniProt P14416); experiment: Dopamine D2 receptor (DRD2) small molecule antagonists, cell-based qHTS assay (AID 1963595; active = well fitted inhibition curve with a large enough effect in the signal ratio in the repeat runs, with a control signal flat; the % refers to the signal ratio)
How it was run: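 DRD2-HEK293; 0.1 mM Ro20-1724; cpd 10 min RT; NKH477 200 nM + quinpirole 12 nM, 30 min RT; HTRF cAMP (cAMP-d2/anti-cAMP cryptate), 665/620 nm ratio after 1 h.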

[20] = target: KiSS-1 receptor (Homo sapiens) (UniProt Q969F8); experiment: Human kisspeptin (KISS1R) small molecule agonists, calcium flux assay in KISS1R-HEK293 cells (AID 1920064; active = well fitted curve in the direction sought with a large enough effect in the repeat runs; an effect the other way counts as inactive or inconclusive)
How it was run: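 HEK293 cells stably expressing human KISS1R were plated 18 h at 37 °C, loaded with calcium dye for 1 h at 37 °C, then given compound by pin tool. Fluorescence (Ex/Em 480/540) was read kinetically for 3 min.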

D(2) dopamine receptor (Homo sapiens), sequence (P14416 whole entry, looked up): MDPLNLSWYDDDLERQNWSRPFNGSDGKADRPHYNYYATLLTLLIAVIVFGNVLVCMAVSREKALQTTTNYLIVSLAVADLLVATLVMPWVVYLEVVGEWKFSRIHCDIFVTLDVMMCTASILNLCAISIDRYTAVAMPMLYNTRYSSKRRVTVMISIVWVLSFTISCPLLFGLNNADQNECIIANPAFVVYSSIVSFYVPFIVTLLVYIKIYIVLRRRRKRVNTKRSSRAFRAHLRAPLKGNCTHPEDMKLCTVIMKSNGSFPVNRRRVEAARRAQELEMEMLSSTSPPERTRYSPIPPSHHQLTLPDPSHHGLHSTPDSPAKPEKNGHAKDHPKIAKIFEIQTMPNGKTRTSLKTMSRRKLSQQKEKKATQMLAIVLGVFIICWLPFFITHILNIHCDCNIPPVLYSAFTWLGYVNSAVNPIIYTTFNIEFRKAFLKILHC
Beta-2 adrenergic receptor (Homo sapiens), sequence (P07550 whole entry, looked up): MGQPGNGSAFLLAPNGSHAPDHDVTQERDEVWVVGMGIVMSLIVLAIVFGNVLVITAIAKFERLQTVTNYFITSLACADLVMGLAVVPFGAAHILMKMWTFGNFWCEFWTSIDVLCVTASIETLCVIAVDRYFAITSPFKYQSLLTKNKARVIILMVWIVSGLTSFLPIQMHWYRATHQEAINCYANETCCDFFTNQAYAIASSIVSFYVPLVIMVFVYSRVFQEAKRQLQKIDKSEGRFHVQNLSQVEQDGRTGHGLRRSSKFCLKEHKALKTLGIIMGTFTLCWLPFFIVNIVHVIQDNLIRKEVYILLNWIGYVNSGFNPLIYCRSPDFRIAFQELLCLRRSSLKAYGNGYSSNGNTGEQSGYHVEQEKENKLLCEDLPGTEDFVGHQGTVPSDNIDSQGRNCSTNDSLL
Gonadotropin-releasing hormone receptor (Homo sapiens), sequence (P30968 whole entry, looked up): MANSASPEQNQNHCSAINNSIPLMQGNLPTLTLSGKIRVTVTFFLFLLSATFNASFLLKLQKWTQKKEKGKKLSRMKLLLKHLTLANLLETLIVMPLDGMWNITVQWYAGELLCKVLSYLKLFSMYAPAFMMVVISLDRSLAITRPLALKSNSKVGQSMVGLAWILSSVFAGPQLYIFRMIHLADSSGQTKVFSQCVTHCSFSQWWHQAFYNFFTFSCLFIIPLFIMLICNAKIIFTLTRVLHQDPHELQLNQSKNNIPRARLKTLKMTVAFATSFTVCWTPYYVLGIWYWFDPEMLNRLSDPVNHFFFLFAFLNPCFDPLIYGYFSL
Muscarinic acetylcholine receptor M1 (Homo sapiens), sequence (P11229 whole entry, looked up): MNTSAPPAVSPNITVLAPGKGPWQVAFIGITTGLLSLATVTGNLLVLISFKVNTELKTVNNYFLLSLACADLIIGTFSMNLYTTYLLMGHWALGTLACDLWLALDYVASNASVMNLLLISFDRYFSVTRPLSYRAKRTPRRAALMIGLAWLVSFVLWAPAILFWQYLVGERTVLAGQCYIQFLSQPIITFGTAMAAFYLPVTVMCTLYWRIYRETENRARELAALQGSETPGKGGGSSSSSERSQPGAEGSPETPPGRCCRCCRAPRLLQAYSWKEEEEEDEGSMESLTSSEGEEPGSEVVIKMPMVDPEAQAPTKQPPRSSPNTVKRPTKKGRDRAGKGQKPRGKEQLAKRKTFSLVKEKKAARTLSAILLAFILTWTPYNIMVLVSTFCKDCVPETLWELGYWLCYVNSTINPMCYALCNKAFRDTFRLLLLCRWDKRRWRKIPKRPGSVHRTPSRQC
5-hydroxytryptamine receptor 2A (Homo sapiens), sequence (P28223 whole entry, looked up): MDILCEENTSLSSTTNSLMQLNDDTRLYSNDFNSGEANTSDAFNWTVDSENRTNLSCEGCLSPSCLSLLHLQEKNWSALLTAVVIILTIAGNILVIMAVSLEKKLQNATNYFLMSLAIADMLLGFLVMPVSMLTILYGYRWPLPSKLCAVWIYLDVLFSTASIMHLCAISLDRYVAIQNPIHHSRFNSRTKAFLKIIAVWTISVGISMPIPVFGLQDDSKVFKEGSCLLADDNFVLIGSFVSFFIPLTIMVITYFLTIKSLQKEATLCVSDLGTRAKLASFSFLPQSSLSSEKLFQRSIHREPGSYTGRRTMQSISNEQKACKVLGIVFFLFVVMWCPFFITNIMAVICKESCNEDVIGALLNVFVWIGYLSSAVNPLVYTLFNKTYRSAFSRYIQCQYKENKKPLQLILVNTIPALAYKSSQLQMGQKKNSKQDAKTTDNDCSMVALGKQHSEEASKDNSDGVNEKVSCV
KiSS-1 receptor (Homo sapiens), sequence (Q969F8 whole entry, looked up): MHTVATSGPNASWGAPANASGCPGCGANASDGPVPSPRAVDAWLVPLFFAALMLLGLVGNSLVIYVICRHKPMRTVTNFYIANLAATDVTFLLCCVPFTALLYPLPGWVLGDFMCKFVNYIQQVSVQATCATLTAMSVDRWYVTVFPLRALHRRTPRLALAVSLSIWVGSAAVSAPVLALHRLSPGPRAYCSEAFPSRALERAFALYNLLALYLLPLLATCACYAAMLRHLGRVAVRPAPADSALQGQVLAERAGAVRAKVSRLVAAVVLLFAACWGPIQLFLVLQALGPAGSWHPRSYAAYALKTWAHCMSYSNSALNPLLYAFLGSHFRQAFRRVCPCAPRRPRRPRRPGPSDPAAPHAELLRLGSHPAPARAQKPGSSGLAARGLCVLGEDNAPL

CN1[C@@H]2CC[C@H]1CC(NC(=O)n1c(=O)[nH]c3ccccc31)C2 (stereo partly drawn)
Potency [1]: inactive
Potency [2]: inactive
Potency [3]: inactive
Potency [4]: inactive
Potency [5]: inactive
Potency [6]: inactive
Potency [7]: inactive
Potency [8]: inactive
Potency [9]: inactive
Potency [10]: inactive
Potency [11]: inactive
Potency [12]: inactive
Potency [13]: inactive
Potency [14]: inactive
Potency [15]: inactive
Potency [16]: inactive
Potency [17]: inactive
Potency [18]: inactive
Potency [19]: inactive

CC(C)(C)c1ccc(O)c(O)c1
Potency [1]: inactive
Potency [2]: 63.2 µM (active) and 8.63 µM (active)
Potency [3]: inactive
Potency [20]: inactive
Potency [5]: inactive
Potency [6]: inactive
Potency [7]: inactive
Potency [8]: inactive
Potency [10]: inactive
Potency [11]: inactive
Potency [12]: inactive
Potency [13]: inactive
Potency [14]: inactive
Potency [15]: inactive
Potency [16]: inactive
Potency [18]: inactive
Potency [19]: inactive

Oc1ccc2c(c1)OC[C@@H](N1CCC(O)(c3ccc(F)cc3)CC1)[C@H]2O
Potency [1]: inactive
Potency [2]: inactive
Potency [3]: inactive
Potency [5]: inactive
Potency [6]: inactive
Potency [7]: inactive
Potency [9]: inactive
Potency [10]: inactive
Potency [11]: inactive
Potency [12]: inactive
Potency [13]: inactive
Potency [14]: inactive
Potency [15]: inactive
Potency [17]: inactive
Potency [18]: inactive
Potency [19]: inactive

CCC(=O)OC(C)(C)C1CC=C(C)CC1 (stereo not drawn)
Potency [1]: inactive
Potency [2]: inactive
Potency [3]: inactive
Potency [4]: inactive
Potency [6]: inactive
Potency [7]: inactive
Potency [8]: inactive
Potency [9]: inactive
Potency [11]: inactive
Potency [12]: inactive
Potency [13]: inactive
Potency [14]: inactive
Potency [16]: inactive
Potency [17]: inactive
Potency [18]: inactive
Potency [19]: inactive

CC(C)Oc1ccc2c(=O)c(-c3ccccc3)coc2c1
Potency [1]: inactive
Potency [2]: 376 nM (active) and 266 nM (active)
Potency [3]: inactive
Potency [4]: inactive
Potency [5]: inactive
Potency [6]: inactive
Potency [7]: inactive
Potency [8]: inactive
Potency [9]: inactive
Potency [14]: inactive
Potency [15]: inactive
Potency [16]: inactive
Potency [17]: inactive
Potency [18]: inactive
Potency [19]: inactive

CCC(=O)OCc1ccc(OC)cc1
Potency [1]: inactive
Potency [2]: inactive
Potency [3]: inactive
Potency [4]: inactive
Potency [5]: inactive
Potency [6]: inactive
Potency [7]: inactive
Potency [8]: inactive
Potency [10]: inactive
Potency [11]: inactive
Potency [12]: inactive
Potency [14]: inactive
Potency [15]: inactive
Potency [16]: inactive
Potency [17]: inactive
Potency [18]: inactive
Potency [19]: inactive

CCCCCCCCCCCCCCCC[N+](C)(C)CC
Potency [1]: 54.6 µM (active)
Potency [2]: inactive
Potency [3]: 13.8 µM (active)
Potency [4]: inactive
Potency [5]: inactive
Potency [6]: 45.9 µM (active) and inactive
Potency [7]: inactive
Potency [8]: inactive
Potency [9]: inactive
Potency [10]: 13.3 µM (active) and 11.6 µM (active)
Potency [11]: 43.8 µM (active)
Potency [12]: 422 nM (active) and 65 nM (active)
Potency [13]: inactive
Potency [16]: inactive
Potency [18]: inactive

CC(C)CC(C)(N)C#N (stereo not drawn)
Potency [1]: inactive
Potency [2]: inactive
Potency [3]: inactive
Potency [4]: inactive
Potency [5]: inactive
Potency [6]: inactive
Potency [7]: inactive
Potency [8]: inactive
Potency [9]: inactive
Potency [10]: inactive
Potency [11]: inactive
Potency [12]: inactive
Potency [13]: inactive
Potency [14]: inactive
Potency [15]: inactive
Potency [16]: inactive
Potency [18]: inactive
Potency [19]: inactive
